We go through one sequence from article PMC7862700, “An all-to-all approach to the identification of sequence-specific readers for epigenetic DNA modifications on cytosine”.

Holding throughout (experiment): DAPPL (digital affinity profiling via proximity ligation, sequencing); 10 mM Tris-HCl pH 7.5, 50 mM NaCl, 1 mM DTT, 4% glycerol, room temperature, 30 min; GST-TFs on glutathione beads, 16-mer random dsDNA library, 0.1% formaldehyde crosslink after washing; high values mean tight binding
The target in one test is T1, FLI1 (Homo sapiens, UniProt Q01543 1-452).
T1 sequence: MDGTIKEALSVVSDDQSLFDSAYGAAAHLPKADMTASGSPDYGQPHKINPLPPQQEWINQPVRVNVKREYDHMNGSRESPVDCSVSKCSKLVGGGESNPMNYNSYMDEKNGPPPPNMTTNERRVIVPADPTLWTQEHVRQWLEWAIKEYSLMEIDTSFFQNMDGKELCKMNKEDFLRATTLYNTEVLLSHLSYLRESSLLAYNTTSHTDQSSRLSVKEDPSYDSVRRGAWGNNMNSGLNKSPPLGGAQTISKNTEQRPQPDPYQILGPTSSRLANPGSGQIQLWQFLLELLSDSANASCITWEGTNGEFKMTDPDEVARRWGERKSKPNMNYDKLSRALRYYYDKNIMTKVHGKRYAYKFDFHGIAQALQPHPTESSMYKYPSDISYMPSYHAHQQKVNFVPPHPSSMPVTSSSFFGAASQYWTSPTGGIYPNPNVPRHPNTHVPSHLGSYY
Particulars: protein: recombinant; tags: N-terminal GST; dsDNA, one strand shown. The method, boiled down: (§1)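 Sequencing on an Illumina NextSeq500 followed washing, crosslinking with 0.1% formaldehyde, proximity ligation (BsaI/T4 ligase, 1 h, 37 °C) and PCR amplification of pools that had been incubated for 30 min at room temperature with 200 nmole of a random double-stranded 16-mer DNA library in Tris/NaCl/DTT/glycerol buffer. Each pool held DNA-barcoded human transcription factors, expressed in yeast as GST fusions and captured on glutathione beads, plus a tag-only sample. Binding signal is a hexamer's read frequency for a factor divided by its frequency in the tag-only sample.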

In the next test the target is T2, ELK1 (Homo sapiens, UniProt P19419 1-428).
T2 sequence: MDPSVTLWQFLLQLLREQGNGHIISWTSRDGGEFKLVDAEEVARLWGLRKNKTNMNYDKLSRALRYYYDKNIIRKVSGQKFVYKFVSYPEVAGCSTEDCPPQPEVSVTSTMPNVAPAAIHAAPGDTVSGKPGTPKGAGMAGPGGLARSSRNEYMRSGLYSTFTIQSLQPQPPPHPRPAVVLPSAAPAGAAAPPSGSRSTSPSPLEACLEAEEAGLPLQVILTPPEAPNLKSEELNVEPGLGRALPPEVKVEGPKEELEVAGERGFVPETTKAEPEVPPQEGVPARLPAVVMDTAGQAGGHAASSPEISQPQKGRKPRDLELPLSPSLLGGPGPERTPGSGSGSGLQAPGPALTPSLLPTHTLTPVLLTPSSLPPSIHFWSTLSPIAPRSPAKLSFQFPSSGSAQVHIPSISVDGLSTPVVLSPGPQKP
Particulars: protein: recombinant; tags: N-terminal GST; dsDNA, one strand shown. An outline of the steps:
as §1

The next test addresses T3, GABPA (Homo sapiens, UniProt Q06546 1-454).
T3 sequence: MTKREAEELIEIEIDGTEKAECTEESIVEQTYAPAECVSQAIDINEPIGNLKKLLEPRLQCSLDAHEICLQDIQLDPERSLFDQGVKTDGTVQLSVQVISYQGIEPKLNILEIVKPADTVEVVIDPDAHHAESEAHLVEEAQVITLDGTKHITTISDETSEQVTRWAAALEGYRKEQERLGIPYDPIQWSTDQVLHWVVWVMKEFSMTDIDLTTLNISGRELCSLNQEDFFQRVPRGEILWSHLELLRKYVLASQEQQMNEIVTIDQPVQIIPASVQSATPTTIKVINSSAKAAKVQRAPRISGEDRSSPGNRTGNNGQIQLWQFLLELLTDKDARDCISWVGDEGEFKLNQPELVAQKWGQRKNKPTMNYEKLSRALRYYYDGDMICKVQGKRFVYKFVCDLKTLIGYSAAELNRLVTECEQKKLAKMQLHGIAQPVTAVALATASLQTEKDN
Particulars: protein: recombinant; tags: N-terminal GST; dsDNA, one strand shown. The method, boiled down:
as §1

The next test has as its target T4, ERG (Homo sapiens, UniProt P11308 1-479).
T4 sequence: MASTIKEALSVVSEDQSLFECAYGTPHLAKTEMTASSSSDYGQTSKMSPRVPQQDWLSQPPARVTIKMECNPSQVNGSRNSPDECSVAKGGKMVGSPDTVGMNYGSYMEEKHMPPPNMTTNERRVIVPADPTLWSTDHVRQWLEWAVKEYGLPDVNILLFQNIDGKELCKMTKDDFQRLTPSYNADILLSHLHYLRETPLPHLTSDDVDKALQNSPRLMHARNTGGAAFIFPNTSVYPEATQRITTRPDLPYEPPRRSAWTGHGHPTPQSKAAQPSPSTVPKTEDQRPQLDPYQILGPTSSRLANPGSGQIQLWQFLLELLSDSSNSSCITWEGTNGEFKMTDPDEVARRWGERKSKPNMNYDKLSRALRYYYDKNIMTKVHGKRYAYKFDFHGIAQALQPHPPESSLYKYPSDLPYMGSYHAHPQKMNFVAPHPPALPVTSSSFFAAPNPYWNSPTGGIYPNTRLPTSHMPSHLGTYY
Particulars: protein: recombinant; tags: N-terminal GST; dsDNA, one strand shown. An outline of the steps:
as §1

The target in a further test is ELF1 (Homo sapiens, UniProt P32519 1-619). Particulars: protein: recombinant; tags: N-terminal GST; dsDNA, one strand shown. The method, boiled down: as §1
The target of another test is T5, EHF (Homo sapiens, UniProt Q9NZC4 1-300).
T5 sequence: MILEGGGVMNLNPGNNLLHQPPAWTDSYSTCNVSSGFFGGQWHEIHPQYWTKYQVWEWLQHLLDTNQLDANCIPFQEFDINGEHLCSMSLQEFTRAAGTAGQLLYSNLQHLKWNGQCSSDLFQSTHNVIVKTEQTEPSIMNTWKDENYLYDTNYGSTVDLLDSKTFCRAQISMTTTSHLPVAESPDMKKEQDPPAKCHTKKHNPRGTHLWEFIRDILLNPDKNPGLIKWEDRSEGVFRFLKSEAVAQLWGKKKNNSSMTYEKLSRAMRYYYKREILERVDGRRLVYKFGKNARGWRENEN
Particulars: protein: recombinant; tags: N-terminal GST; dsDNA, one strand shown. The method, boiled down: as §1

In another test the target is SPI1 (Homo sapiens, UniProt P17947 1-270). Particulars: protein: recombinant; tags: N-terminal GST; dsDNA, one strand shown. The method, boiled down: as §1
In the next test the target is SPIB (Homo sapiens, UniProt Q01892 1-262). Particulars: protein: recombinant; tags: N-terminal GST; dsDNA, one strand shown. An outline of the steps:
as §1

The next test has as its target T6, ELK3 (Homo sapiens, UniProt P41970 1-407).
T6 sequence: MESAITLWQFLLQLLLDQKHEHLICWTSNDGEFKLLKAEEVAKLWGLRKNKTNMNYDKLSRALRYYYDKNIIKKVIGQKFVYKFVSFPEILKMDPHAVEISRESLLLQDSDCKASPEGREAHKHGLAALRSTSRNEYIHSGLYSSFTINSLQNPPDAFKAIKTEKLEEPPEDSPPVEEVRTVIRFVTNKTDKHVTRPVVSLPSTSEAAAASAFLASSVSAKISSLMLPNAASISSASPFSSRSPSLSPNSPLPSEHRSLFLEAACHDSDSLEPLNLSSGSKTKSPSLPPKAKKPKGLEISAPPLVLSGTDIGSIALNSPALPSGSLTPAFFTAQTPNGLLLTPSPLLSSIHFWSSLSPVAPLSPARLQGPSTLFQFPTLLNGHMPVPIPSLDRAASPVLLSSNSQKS
Particulars: protein: recombinant; tags: N-terminal GST; dsDNA, one strand shown. An outline of the steps:
as §1

The target in another test is T7, FEV (Homo sapiens, UniProt Q99581 1-238).
T7 sequence: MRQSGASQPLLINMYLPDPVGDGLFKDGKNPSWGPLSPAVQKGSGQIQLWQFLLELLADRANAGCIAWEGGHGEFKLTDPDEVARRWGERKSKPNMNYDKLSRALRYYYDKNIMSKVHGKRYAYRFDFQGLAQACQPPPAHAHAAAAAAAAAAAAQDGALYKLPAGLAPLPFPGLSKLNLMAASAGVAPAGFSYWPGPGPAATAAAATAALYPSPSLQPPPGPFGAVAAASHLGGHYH
Particulars: protein: recombinant; tags: N-terminal GST; dsDNA, one strand shown. The method, boiled down:
as §1

A further test concerns the target ETV5 (Homo sapiens, UniProt P41161 1-510). Particulars: protein: recombinant; tags: N-terminal GST; dsDNA, one strand shown. The method, boiled down: as §1
The target in another test is HSF1 (Homo sapiens, UniProt Q00613 1-529). Particulars: protein: recombinant; tags: N-terminal GST; chain copies: 3; dsDNA, one strand shown. The method, boiled down: as §1
Another test deals with T8, SPIC (Homo sapiens, UniProt Q8N5J4 1-248).
T8 sequence: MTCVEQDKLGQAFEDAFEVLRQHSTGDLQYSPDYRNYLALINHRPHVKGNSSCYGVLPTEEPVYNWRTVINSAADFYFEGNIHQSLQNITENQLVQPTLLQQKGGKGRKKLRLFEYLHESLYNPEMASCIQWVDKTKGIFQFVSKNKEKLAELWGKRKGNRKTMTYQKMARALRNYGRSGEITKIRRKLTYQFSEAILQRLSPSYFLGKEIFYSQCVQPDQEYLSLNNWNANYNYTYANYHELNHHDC
Particulars: protein: recombinant; tags: N-terminal GST; dsDNA, one strand shown. The method, boiled down:
as §1

The target of another test is ELF4 (Homo sapiens, UniProt Q99607 1-663). Particulars: protein: recombinant; tags: N-terminal GST; dsDNA, one strand shown. The method, boiled down: as §1
In another test the target is T9, ELK4 (Homo sapiens, UniProt P28324-2 1-405).
T9 sequence: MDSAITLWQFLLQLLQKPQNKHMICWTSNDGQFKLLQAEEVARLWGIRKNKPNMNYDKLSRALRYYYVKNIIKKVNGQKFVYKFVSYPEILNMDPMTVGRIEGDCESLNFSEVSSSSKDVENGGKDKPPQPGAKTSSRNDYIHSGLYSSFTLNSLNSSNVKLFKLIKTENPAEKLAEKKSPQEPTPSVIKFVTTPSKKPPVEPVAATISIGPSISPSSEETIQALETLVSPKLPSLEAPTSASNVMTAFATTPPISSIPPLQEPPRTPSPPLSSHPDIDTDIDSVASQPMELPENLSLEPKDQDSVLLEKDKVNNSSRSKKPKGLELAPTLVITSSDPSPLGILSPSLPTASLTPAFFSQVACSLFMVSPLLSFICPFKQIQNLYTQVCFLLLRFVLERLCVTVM
Particulars: protein: recombinant; tags: N-terminal GST; dsDNA, one strand shown. The method, boiled down:
as §1

The target of a further test is T10, ETV2 (Homo sapiens, UniProt O00321 1-342).
T10 sequence: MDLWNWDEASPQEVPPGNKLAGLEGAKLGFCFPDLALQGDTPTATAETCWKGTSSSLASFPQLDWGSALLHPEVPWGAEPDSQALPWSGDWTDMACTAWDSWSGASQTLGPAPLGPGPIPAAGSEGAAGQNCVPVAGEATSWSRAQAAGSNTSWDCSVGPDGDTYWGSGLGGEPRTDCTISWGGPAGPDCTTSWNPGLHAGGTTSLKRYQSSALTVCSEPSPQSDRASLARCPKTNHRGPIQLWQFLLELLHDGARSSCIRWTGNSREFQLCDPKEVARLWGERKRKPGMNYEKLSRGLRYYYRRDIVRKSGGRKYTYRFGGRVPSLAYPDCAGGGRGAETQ
Particulars: protein: recombinant; tags: N-terminal GST; dsDNA, one strand shown. An outline of the steps:
as §1

A further test addresses T11, ELF3 (Homo sapiens, UniProt P78545 1-371).
T11 sequence: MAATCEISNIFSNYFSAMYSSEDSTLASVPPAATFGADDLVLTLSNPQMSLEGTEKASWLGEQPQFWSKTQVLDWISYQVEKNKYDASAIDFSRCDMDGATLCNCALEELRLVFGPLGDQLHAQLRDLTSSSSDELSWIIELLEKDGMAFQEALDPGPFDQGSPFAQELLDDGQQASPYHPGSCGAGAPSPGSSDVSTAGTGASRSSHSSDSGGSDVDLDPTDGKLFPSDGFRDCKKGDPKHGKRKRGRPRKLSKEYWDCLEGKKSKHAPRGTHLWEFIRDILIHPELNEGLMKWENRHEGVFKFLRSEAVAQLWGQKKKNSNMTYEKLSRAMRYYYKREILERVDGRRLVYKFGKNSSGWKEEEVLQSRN
Particulars: protein: recombinant; tags: N-terminal GST; dsDNA, one strand shown. The method, boiled down: as §1

In another test the target is ETV1 (Homo sapiens, UniProt P50549 1-477). Particulars: protein: recombinant; tags: N-terminal GST; dsDNA, one strand shown. The method, boiled down: as §1
Sequence of ETV1 (P50549 whole entry): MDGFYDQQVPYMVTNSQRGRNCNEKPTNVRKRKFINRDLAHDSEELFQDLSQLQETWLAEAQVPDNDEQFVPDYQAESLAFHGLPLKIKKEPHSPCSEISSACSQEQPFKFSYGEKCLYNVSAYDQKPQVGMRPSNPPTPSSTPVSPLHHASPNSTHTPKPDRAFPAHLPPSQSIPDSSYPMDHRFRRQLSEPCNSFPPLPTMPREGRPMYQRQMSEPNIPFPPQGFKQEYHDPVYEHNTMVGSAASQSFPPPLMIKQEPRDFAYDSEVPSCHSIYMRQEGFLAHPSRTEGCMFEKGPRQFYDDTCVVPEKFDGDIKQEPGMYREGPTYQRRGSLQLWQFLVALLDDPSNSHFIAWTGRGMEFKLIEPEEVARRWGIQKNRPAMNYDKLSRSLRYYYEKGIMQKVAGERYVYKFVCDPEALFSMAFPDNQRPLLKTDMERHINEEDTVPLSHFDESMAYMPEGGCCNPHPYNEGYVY

Sequence of ELF4 (Q99607 whole entry): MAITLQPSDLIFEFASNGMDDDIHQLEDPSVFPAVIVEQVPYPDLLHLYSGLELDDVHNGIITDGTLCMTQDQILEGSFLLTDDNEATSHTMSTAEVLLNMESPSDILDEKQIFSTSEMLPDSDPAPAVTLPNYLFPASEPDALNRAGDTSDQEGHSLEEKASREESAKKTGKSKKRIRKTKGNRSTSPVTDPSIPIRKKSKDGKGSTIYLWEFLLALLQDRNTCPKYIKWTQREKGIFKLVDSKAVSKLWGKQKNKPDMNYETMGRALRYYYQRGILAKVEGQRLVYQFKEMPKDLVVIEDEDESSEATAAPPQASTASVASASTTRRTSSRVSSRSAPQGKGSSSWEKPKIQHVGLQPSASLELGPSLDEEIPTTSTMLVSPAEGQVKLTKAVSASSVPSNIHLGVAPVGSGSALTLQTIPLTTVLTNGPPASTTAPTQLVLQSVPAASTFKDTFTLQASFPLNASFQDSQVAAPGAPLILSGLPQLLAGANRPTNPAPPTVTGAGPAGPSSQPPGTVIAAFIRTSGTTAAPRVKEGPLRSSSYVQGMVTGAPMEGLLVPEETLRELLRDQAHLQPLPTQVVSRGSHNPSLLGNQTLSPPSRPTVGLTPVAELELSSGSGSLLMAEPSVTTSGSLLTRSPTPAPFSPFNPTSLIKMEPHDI
Sequence of ELF1 (P32519 whole entry): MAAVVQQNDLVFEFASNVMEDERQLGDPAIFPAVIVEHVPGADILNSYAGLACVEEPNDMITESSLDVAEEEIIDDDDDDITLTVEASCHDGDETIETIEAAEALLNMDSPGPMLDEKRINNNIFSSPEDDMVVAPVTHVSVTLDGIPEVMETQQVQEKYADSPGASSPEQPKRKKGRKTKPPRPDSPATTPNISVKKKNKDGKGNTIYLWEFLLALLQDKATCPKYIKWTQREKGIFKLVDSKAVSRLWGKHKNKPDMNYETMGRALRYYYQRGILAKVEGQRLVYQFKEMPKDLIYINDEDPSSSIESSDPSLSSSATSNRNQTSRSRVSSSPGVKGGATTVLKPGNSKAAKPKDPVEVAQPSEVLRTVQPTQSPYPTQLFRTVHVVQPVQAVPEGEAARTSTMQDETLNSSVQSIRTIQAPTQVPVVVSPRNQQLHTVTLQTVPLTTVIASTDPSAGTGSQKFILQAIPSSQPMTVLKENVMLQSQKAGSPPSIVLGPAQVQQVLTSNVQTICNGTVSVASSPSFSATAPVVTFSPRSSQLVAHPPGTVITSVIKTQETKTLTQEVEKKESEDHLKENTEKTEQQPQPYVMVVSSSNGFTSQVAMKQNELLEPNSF
Sequence of HSF1 (Q00613 whole entry): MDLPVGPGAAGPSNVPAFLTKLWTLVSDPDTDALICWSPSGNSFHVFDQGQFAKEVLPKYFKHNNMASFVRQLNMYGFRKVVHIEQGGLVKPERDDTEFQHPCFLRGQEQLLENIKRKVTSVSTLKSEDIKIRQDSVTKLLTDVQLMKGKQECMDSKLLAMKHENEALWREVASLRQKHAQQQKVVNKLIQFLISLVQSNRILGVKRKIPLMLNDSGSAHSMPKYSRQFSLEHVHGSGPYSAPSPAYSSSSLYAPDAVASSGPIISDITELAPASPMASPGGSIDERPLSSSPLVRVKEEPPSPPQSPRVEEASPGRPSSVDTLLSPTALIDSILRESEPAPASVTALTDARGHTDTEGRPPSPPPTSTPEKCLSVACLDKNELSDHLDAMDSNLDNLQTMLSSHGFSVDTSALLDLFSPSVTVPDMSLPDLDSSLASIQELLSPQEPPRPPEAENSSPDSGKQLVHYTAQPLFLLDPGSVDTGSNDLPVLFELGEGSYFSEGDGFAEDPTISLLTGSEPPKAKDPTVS
Sequence of ETV5 (P41161 whole entry): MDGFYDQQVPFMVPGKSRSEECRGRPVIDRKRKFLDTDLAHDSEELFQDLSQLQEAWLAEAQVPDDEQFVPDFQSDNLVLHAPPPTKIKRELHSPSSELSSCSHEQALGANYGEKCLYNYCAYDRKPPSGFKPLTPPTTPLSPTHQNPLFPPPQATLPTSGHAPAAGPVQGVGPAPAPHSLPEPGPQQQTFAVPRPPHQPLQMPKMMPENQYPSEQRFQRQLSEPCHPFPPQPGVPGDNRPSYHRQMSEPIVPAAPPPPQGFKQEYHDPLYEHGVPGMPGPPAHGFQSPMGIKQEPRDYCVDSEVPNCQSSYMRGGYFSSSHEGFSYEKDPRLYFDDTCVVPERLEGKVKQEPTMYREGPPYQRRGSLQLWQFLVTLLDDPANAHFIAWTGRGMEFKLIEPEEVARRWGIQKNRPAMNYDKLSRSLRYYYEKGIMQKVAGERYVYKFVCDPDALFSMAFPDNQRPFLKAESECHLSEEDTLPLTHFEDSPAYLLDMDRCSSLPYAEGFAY
Sequence of SPIB (Q01892 whole entry): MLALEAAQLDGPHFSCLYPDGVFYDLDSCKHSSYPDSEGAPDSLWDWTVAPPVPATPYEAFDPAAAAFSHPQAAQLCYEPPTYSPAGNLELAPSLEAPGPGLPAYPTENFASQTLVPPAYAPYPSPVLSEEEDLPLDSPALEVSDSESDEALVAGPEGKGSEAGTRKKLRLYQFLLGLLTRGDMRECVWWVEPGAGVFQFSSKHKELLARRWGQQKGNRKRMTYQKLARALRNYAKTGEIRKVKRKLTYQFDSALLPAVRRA

As for TCGCAC, the binding signal is 1.11 fold enrichment (6-mer frequency, TF over GST control) with FLI1; 1.1 fold enrichment (6-mer frequency, TF over GST control) in the test with ELK1; 1.09 fold enrichment (6-mer frequency, TF over GST control) with GABPA; 1.07 fold enrichment (6-mer frequency, TF over GST control) with ERG; 1.13 fold enrichment (6-mer frequency, TF over GST control) with ELF1; 1.06 fold enrichment (6-mer frequency, TF over GST control) with EHF. Also, the binding signal in the test with SPI1 was 1.13 fold enrichment (6-mer frequency, TF over GST control); with SPIB, 1.02 fold enrichment (6-mer frequency, TF over GST control); with ELK3 it was 1.02 fold enrichment (6-mer frequency, TF over GST control); with FEV, 1.12 fold enrichment (6-mer frequency, TF over GST control); with ETV5, 1.01 fold enrichment (6-mer frequency, TF over GST control); with HSF1, 1.03 fold enrichment (6-mer frequency, TF over GST control). In addition, the binding signal in the test with SPIC was 1.06 fold enrichment (6-mer frequency, TF over GST control); with ELF4, 1.13 fold enrichment (6-mer frequency, TF over GST control); with ELK4, 1.08 fold enrichment (6-mer frequency, TF over GST control); with ETV2, 1.07 fold enrichment (6-mer frequency, TF over GST control); with ELF3, 1.18 fold enrichment (6-mer frequency, TF over GST control); in the test with ETV1 it was 1.04 fold enrichment (6-mer frequency, TF over GST control).
